Data on 40 sequences can be found in the OligoGym collection.
Further: reference of the scale not given here.

In the first experiment the target is C8orf86. As to the kind of experiment: pooled miR-30 sensor sort-seq; sequence = guide strand. To be noted: shRNA.
As to TTGGCTCTTTGGAACTGCCTGT, the sensor-assay potency score (higher = more potent) is -0.109.

TTGTCTCTCTGTTCGCTGCTCA gave a sensor-assay potency score (higher = more potent) of 0.291.

As for TTTGTCTCTCTGTTCGCTGCTC, the sensor-assay potency score (higher = more potent) is -0.0258.

In the case of TAATTCAGGAGTTCTGGGCGGG, the sensor-assay potency score (higher = more potent) turned out to be 0.0945.

Another experiment addresses C9orf100. Described as above. The conditions noted are these: shRNA.
As to AAATTGGTTATAGAGCTCCAAG, the sensor-assay potency score (higher = more potent) is -1.5.

The sequence TTCTTGGTAGCGCCGCTCGGTC returned a sensor-assay potency score (higher = more potent) of -1.6.

In turn, TAAGCAGTAGCTTCTCATGAGG returned a sensor-assay potency score (higher = more potent) of -1.31.

In the case of TTTCTTTAGCTGCTCCTGCAGG, the sensor-assay potency score (higher = more potent) is -0.717.

In turn, TGAAGCCGTACAAACCTCCGGA gave a sensor-assay potency score (higher = more potent) of 0.131.

TTGATGGTCAGGGCTGTTGGGA came in with a sensor-assay potency score (higher = more potent) of -1.1.

Sequence TCGGTCTCTAGCAGCTCCCGGG had a sensor-assay potency score (higher = more potent) of -1.38.

In the case of TCAGACTGTGGTACCAGCGTGA, the sensor-assay potency score (higher = more potent) was 0.191.

In turn, ATCTGGAGTAGCTTGGTCCAGG yielded a sensor-assay potency score (higher = more potent) of -1.26.

TTATAGAGCTCCAAGTGGCGGC yielded a sensor-assay potency score (higher = more potent) of -0.479.

As to TATTTTTCTTTAGCTGCTCCTG, the sensor-assay potency score (higher = more potent) is -0.997.

TTGGTTATAGAGCTCCAAGTGG showed a sensor-assay potency score (higher = more potent) of -0.209.

Another experiment deals with C9orf172. The experiment is described as above. The conditions noted are these: shRNA.
Consider TCTCGGACAGGGACAGTGCGGC, for which the sensor-assay potency score (higher = more potent) was -0.804.

For the sequence ATGATCATGCACATGAAGGGGC, the sensor-assay potency score (higher = more potent) turned out to be 0.238.

As to TTGGCCTCGACGAACTCGCAAA, the sensor-assay potency score (higher = more potent) was -1.39.

Take TTGTCAGTGATGGTGATCTCGG: the sensor-assay potency score (higher = more potent) was -1.12.

Regarding TATGAGTCGCTGGGCGTCGGGG, the sensor-assay potency score (higher = more potent) was -1.22.

In turn, TTGATGTCCTGGTACACGGTCG yielded a sensor-assay potency score (higher = more potent) of -0.476.

The sequence TACCTTCCGAAGTCCTCCGTGT yielded a sensor-assay potency score (higher = more potent) of -0.162.

For TAGTAGGCGTCGAAGGTTGGGC, the sensor-assay potency score (higher = more potent) is -0.683.

Consider TTGAACATGGTCTCGGTGCGCC, for which the sensor-assay potency score (higher = more potent) is -0.301.

TAGGTGTAGCAGCTGTGGCAGG showed a sensor-assay potency score (higher = more potent) of -0.976.

Take TAGTAGGTGTAGCAGCTGTGGC: the sensor-assay potency score (higher = more potent) was -1.29.

Sequence TCATCAGGTCGTCCTCGTCGGC showed a sensor-assay potency score (higher = more potent) of -1.75.

A further experiment addresses C9orf30. The description is as above. To be noted: shRNA.
For TATTCTGACAGCTGAACACGAG, the sensor-assay potency score (higher = more potent) is -0.517.

With TTTATTGAGAACTTCCATTTTT, the sensor-assay potency score (higher = more potent) was -0.999.

As to TTTTCTTACATTCCAGCACATA, the sensor-assay potency score (higher = more potent) was -1.58.

As for TTATTGAGAACTTCCATTTTTA, the sensor-assay potency score (higher = more potent) is -0.9.

Regarding TTCAGAAGACTATAACAGCTTC, the sensor-assay potency score (higher = more potent) was -0.358.

TTATCCTGTGTTCCTCCTCTGC displayed a sensor-assay potency score (higher = more potent) of -1.19.

Sequence TTACAGGTTACTGACCGCCAAG returned a sensor-assay potency score (higher = more potent) of -1.66.

Regarding TTAAATGAGGAAACAGGCCATT, the sensor-assay potency score (higher = more potent) was -1.27.

AGAACTTCCATTTTTATCCTGT displayed a sensor-assay potency score (higher = more potent) of -0.0866.

As to TTGTTGATGGTGTTCTTCCTCA, the sensor-assay potency score (higher = more potent) is -0.2.

With ATCACTTTTCTTACATTCCAGC, the sensor-assay potency score (higher = more potent) was -1.2.

In turn, TATACTTTTCTACTAAAGCCAG returned a sensor-assay potency score (higher = more potent) of -0.895.
